# PubChem BioAssay (EPA / NIEHS)
# Where “and” joins values, the source holds several entries; their conditions need not be identical. Equal entries are not always repeated. Records with an inconclusive call do not appear. Some compounds were tested as several samples or in several runs, with calls that do not always agree. Calls of active or inactive are those of the source. How the source made its calls: active means hit-call score of the fitted dose curve at least 0.9, where 1 is the maximum; inconclusive means response in the unintended direction; inactive means score below 0.9.
# Test system: not listed separately
# Assay: TOX21_p53_BLA_p5_viability: Viability Assessment in the Tox21 HCT-116 p53 Agonism Beta-lactamase Assay, Phase 5 (AID 2283600)
# Outline: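 Cells were plated at 4000/well, rested 5 h at 37C, then given compounds in DMSO (217-fold dilution) for 16 h at 37C, 5% CO2. Following the CCF4-AM beta-lactamase read, CellTiter-Glo was added and luminescence was read after 30 min at room temperature.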
SMILES,outcome,AC50
CC1CCC(C(C)CS)CC1S (configuration not stated),inactive,
C=C(C)[C@@H]1CC[C@@H](C)C[C@@H]1O,inactive,
CCC(=O)OCCC(C)CCC=C(C)C (configuration not stated),inactive,
Cc1ccc(O)c(C(C)(C)C)c1,inactive,42.9 µM (active)
C=C(C)C(=O)Nc1ccc(Cl)c(Cl)c1,inactive,
CCN(CC)CCOC(=O)c1ccc(N)cc1,inactive,
COC(=O)c1ccc(C)cc1,inactive,
CCCCCCCCCCN,inactive,
NCCNCCN,inactive,
C[C@]12CC[C@H]3[C@@H](CCC4=CC(=O)CC[C@@]43C)[C@@H]1CC[C@@H]2C(=O)CO,inactive,
O=C1OC2(c3cc(Br)c(O)c(Br)c3Oc3c2cc(Br)c(O)c3Br)c2c(Cl)c(Cl)c(Cl)c(Cl)c21,inactive,
Cc1ccc(C(=O)c2cc(O)c(O)c([N+](=O)[O-])c2)cc1,inactive,
CNCCCC12CCC(c3ccccc31)c1ccccc12,inactive,70.2 µM (active)
COCCCOc1ccnc(CS(=O)c2nc3ccccc3[nH]2)c1C (configuration not stated),inactive,
c1ccc2c(c1)c1cccc3ccc4cccc2c4c31,inactive,
COC(=O)OC,inactive,
Cc1ccccc1C=O,inactive,
CC[Si](OC(C)=O)(OC(C)=O)OC(C)=O,inactive,

# Molecular target: Cellular tumor antigen p53 (Homo sapiens) (UniProt P04637)
# Sequence (P04637 whole entry, looked up): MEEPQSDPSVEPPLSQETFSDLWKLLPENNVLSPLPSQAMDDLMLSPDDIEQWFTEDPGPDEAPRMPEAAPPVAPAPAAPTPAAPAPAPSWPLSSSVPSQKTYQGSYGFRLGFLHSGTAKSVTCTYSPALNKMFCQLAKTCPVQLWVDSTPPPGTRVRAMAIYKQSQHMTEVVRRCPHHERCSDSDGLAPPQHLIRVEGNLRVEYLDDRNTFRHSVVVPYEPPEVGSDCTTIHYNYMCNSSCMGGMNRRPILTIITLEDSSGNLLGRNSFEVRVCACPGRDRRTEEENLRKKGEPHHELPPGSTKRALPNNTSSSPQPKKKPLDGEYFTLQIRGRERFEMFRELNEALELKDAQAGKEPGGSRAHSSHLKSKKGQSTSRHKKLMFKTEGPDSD
# Assay: TOX21_p53_BLA_p4_ratio: Tox21 HCT-116 p53 Agonism Beta-lactamase Assay, Ratio, Phase 4 (AID 2283601)
# Outline: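 Signal is the blue/green (460nm/530nm) ratio of cleaved versus uncleaved CCF4-AM substrate, read after 2 h substrate loading. Cells were HCT116 carrying the p53-responsive beta-lactamase reporter, dosed 16 h at 37C, 5% CO2; CellTiter-Glo measured in parallel.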
SMILES,outcome,AC50
CC1CCC(C(C)CS)CC1S (configuration not stated),inactive,
CCCCCCCCCCCCN,inactive,86.1 µM (active)
CC(=O)OCCOC(C)=O,inactive,
C=C(C)[C@@H]1CC[C@@H](C)C[C@@H]1O,inactive,
Cc1ccc(O)c(C(C)(C)C)c1,,72.2 µM (active) and 68.5 µM (active)
C=C(C)C(=O)Nc1ccc(Cl)c(Cl)c1,inactive,68 µM (active)
CCN(CC)CCOC(=O)c1ccc(N)cc1,inactive,
COC(=O)c1ccc(C)cc1,inactive,0.000134 µM (active)
CCCCCCCCCCN,inactive,
NCCNCCN,inactive,
C[C@]12CC[C@H]3[C@@H](CCC4=CC(=O)CC[C@@]43C)[C@@H]1CC[C@@H]2C(=O)CO,inactive,
O=C1OC2(c3cc(Br)c(O)c(Br)c3Oc3c2cc(Br)c(O)c3Br)c2c(Cl)c(Cl)c(Cl)c(Cl)c21,,48.7 µM (active) and 26.5 µM (active)
Cc1ccc(C(=O)c2cc(O)c(O)c([N+](=O)[O-])c2)cc1,inactive,49.6 µM (active)
CNCCCC12CCC(c3ccccc31)c1ccccc12,inactive,87 µM (active)
COCCCOc1ccnc(CS(=O)c2nc3ccccc3[nH]2)c1C (configuration not stated),inactive,
c1ccc2c(c1)c1cccc3ccc4cccc2c4c31,inactive,
COC(=O)OC,inactive,
Cc1ccccc1C=O,inactive,
CCn1c2ccccc2c2cc(N)ccc21,inactive,64 µM (active)
O=C1c2ccccc2C(=O)N1SC1CCCCC1,inactive,76 µM (active)
